Bioassay records from PubChem BioAssay.
RORg inh – blocks mouse ROR gamma transcriptional activity. Drosophila S2 Gal4-RORgamma UAS-luciferase reporter, 20 h. Potency, µM (titrated, usually from 53.6 µM), for inactives: top-dose activity change, negative = inhibition, usual class: inhibitors. P51450. AID 2551. 5.4% of 310,000 active; further: nearly all actives have a fitted effect of over 60% in size
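A Gal4/UAS one-hybrid system in insect cells: metallothionein-promoter Gal4–ROR gamma fusion plus Photinus luciferase reporter. Copper sulfate 700 uM final, 20 hr ambient incubation, luminescent detection after 10 min with reagent.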
ALDH1A1 inh – inhibitors of human aldehyde dehydrogenase 1A1. 7.3% of 220,000 active. AID 1030. Purified ALDH1A1, NADH fluorescence, propionaldehyde substrate. Potency, µM (titrated, usually from 75.3 µM), for inactives: at the highest dose activity, negative = inhibition, most hits filed as inhibitors; active means well fitted inhibition curve with a large enough effect, not every such curve was filed as active; inconclusive means small, poorly fitted or top-dose-only effect, or another doubt; inactive means no such curve, though single readings can be large or run the other way;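 further: plate controls were no enzyme wells and a reference inhibitor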
Target sequence (P00352 whole entry, looked up): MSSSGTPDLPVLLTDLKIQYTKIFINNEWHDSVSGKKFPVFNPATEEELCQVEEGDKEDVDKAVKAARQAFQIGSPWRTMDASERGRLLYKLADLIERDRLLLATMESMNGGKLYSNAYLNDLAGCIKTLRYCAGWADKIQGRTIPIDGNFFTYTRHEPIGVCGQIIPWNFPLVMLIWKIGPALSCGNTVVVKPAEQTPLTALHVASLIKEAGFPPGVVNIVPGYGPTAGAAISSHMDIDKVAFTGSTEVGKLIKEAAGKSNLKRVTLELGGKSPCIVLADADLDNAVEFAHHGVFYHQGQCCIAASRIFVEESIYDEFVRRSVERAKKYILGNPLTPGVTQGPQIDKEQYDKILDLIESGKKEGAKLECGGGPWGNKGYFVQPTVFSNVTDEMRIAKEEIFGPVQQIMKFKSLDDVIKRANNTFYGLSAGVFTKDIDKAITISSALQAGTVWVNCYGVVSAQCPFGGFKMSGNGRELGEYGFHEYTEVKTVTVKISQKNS
VP16 counter – Gal4-VP16 reporter inhibition counter-screen; Drosophila S2 Gal4-VP16 UAS-luciferase, luminescence, 20 h; Potency, µM (highest dose often 53.6 µM), without a hit: at the highest dose activity, negative = inhibition, hits mostly inhibitors; 3.5% of 310,000 active;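 further: Gal4-VP16 expression switched on by copper sulfate through the metallothionein promoter; nearly all actives have a fitted effect of over 50% in size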
PLK1 PBD inh – PLK1 (human) polo-box domain binding inhibition; P53350; Plk1 PBD binding of FITC phosphopeptide, fluorescence polarization; Potency, µM, inactives show max response, negative = inhibition, most hits filed as inhibitors; 2.8% of 360,000 active; AID 720504; further: series mostly up to about 57 µM; nearly all actives have a fitted effect of over 65% in size
Sfp PPTase inh – inhibitors of Bacillus subtilis Sfp phosphopantetheinyl transferase | 3.5% of 310,000 active | Biochemical Sfp PPTase activity, qHTS | Potency, µM, inactives show largest response in the series, negative = inhibition, usual class: inhibitors | AID 1490;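 further: the enzyme is Sfp with the accession as filed and its product quenches rhodamine fluorescence; 0% = enzyme reaction without inhibitor and -100% = no enzyme wells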
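With Hepes-Na pH 7.6 buffer containing 10 mM MgCl2, Sfp (15 nM) modified BHQ-2-YbbR (12.5 uM) using rhodamine-CoA (5 uM). Two reads 30 minutes apart at 525/598 nm yielded each well's rate.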
Active calls of the source: *; ? = inconclusive; / = no result given; [ ] = another dose, or the depositor's remark. Hits are enriched below; roughly 12% of the tested compounds scored in any of these assays. Unless noted, the call rests on the fitted dose curve; in most records, active means well fitted curve in the direction sought with a large enough effect; inconclusive means small, poorly fitted or top-dose-only effect, or another doubt; inactive means no such curve, though single readings can be large; an effect the other way counts as inactive or inconclusive. Unless noted, on the % scale 0 is the no-effect control and ±100 the full control effect; potency means the concentration at half of the fitted maximal effect.

SMILES | RORg inh | ALDH1A1 inh | VP16 counter | PLK1 PBD inh | Sfp PPTase inh
COC(=O)c1ccc2nc(-c3cccc(Cl)c3)c(Cc3ccsc3)n2c1 | / | / | / | -5% | /
COCCNC(=O)C1(C)CCCN(C(=O)c2c(F)ccc(C)c2F)C1 (stereo not drawn) | / | / | / | -2% | /
COc1ccccc1C1C2=C(N=C3SCC(=O)N31)c1ccccc1CC2 (stereo not drawn) | 11µM* | -9% | -9% | -9% | -14%
Cc1c(OC(C)C(=O)NCc2ccncc2)ccc2c3c(c(=O)oc12)CCCC3 (stereo not drawn) | 30% | / | ? | -5% | 11%
CN(CC(CC(=O)Nc1nncs1)c1ccccc1)S(=O)(=O)c1ccc(Br)cc1 (stereo not drawn) | 19% | 13µM* | 8% | -8% | 4%
COC(=O)c1sccc1N/N=C/c1ccc(OC)c(OC)c1OC | ? | ? | -7% | -11% | ?
CC(C)(N)C(=O)N[C@@H]1C(=O)N2[C@@H]1SC(C)(C)[C@H]2C(=O)O | / | -2%[13.5 µM] | / | / | /
CCC(C)Nc1nc(Cl)nc(N(C#N)CN2C(=O)c3ccccc3S2(=O)=O)n1 (stereo not drawn) | -29% | 13µM* | 0% | -10% | 2%
Cc1cc(C)cc(NC(=S)N2CC(C)OC(C)C2)c1 (stereo not drawn) | 16µM* | / | ? | -2% | 5%
CCCC1C2C(=O)N(c3ccccc3)C(=O)C2ON1c1ccccc1 (stereo not drawn) | 23% | -12% | -30% | -4% | 18%
Cn1cc(Br)c(C(=O)Nc2sc3c(c2C(N)=O)CCC3)n1 | 36% | ? | 2% | 24µM* | -8%
O=C(O)CC1(CC(=O)Nc2ccc3ccccc3n2)CCCCC1 | -3% | / | 5% | -6% | 11%
Cc1ccc(CNC(=O)CCS(=O)(=O)c2ccc(Br)s2)cc1 | 3% | -15% | 3% | -25% | 0%
CC(C)c1ccc(NC(=O)CSc2nc3ccsc3c(=O)n2CCC(=O)O)cc1 | 13% | / | -11% | 5% | 8%
CN(C)c1ncc2ncc(=O)n(C3CC3)c2n1 | 5% | -7% | -4% | / | -1%
Cc1ccc(Cl)cc1Nc1nc(-c2sc(NC(=O)C(C)(C)C)nc2C)cs1 | ? | ? | 11µM* | -18% | -7%
O=C(CN1CCOCC1)Nc1ccccc1Sc1ccccc1 | -23% | -6% | -4% | -1% | 15%
O/N=C/c1cc(Br)ccc1OCc1ccc(F)cc1 | / | / | / | -25% | /
CCOC(=O)N1CCN(C(=S)Nc2ccc(C)c(C)c2)CC1 | ? | 2% | -4% | 1% | 9%
O=C(NCC1CCCO1)C(c1cccs1)N(Cc1ccccc1)C(=O)c1ccc(-c2ccccc2)[nH]1 (stereo not drawn) | ? | ? | -9% | 7% | ?
COc1cc(/C=C(\C#N)c2nc3ccccc3s2)ccc1OCC(=O)Nc1ccccc1 | 0.13µM* | -1% | -20% | 16% | ?
CS[C@@H](CC(=O)O)C(=O)O | / | -2%[13.5 µM] | / | / | /
CC(C)c1ccc(NC(=S)N2CCN(C)CC2)cc1 | -30% | / | -1% | -1% | 15%
O=C(Nc1nnc(C2=COCCO2)o1)c1cccc(C(F)(F)F)c1 | 0.56µM* | / | 0.32µM* | 2% | 21%
O=C(O)C1CCC(NSc2ccccc2[N+](=O)[O-])CC1 (stereo not drawn) | -23% | / | -11% | 2.4µM* | 1%
SMILES | RORg inh | ALDH1A1 inh | VP16 counter | PLK1 PBD inh | Sfp PPTase inh
Cc1cc(NC(=O)CN2CCN(c3ccccc3O)CC2)no1 | ? | -16% | 1% | -8% | -3%
O=C(/C=C\NCC(=O)c1ccccc1)c1ccc(F)cc1 | 17% | 20µM* | -7% | -5% | 4%
CCC(C)CCCCC(=O)NC(CCN)C(=O)NC(C(=O)NC(CCN)C(=O)NC1CCNC(=O)C(C(C)O)NC(=O)C(CCN)NC(=O)C(CCN)NC(=O)C(CC(C)C)NC(=O)C(Cc2ccccc2)NC(=O)C(CCN)NC1=O)C(C)O (stereo not drawn) | 37% | 10% | 4% | / | 28µM*
COc1ccccc1N1CCN(C(=S)NC(=O)/C=C/c2ccc(F)cc2)CC1 | 3.5µM* | / | 10µM* | -9% | 5%
CCOC(=O)c1nnc(-c2ccccc2)nc1Sc1c(Cl)cccc1Cl | -28% | 3% | 18µM* | -21% | -7%
COc1ccc(CCNC(=O)CN2CCN(c3ccccc3Cl)CC2)cc1 | -3% | 3.2µM* | -7% | 1% | 13%
O=C(O)CSCc1cccc2ccccc12 | / | 11%[13.5 µM] | / | / | /
O=C(c1ccco1)N1CCN(C(=O)c2cc3c(s2)-c2ccccc2OC3)CC1 | 31% | ? | 1% | -21% | 50µM*
CCOC(=O)Cc1csc(NC(=S)NC(=O)c2ccccc2C)n1 | 11µM* | -1% | -28% | -2% | -13%
COc1ccc(C(=O)NNC2=Nc3cccc4cccc2c34)cc1 | 0.56µM* | 6% | ? | 2% | 13%
Cc1ccc(C2N(c3cccc(Cl)c3)C(=O)C3CCCN32)o1 (stereo not drawn) | -3% | ? | 11% | -2% | 2%
Oc1ccc(N=Cc2ccc(-c3cccs3)s2)cc1 | -27% | ? | ? | -3% | 32µM*
Cc1nn(-c2ccccc2)c2sc(C(=O)NNC(=O)COc3cccc4ccccc34)cc12 | 8.9µM* | 9% | ? | -4% | -26%
CCCCN1C(=O)C(O)(CC(=O)c2c(C)coc2C)c2ccccc21 (stereo not drawn) | 15% | 10µM* | 2% | -7% | 15%
Cc1ccc(CN(C)C(=O)CCc2nc3sc4c(c3c(=O)[nH]2)CCCC4)o1 | ? | / | -18% | -22% | 50µM*
CCC(c1nnnn1-c1ccc2c(c1)OCCO2)N1CCN(C)CC1 (stereo not drawn) | / | / | / | 3% | /
Cc1ccccc1N1CCN(C2CCCN(C(=O)c3noc4c3CCCC4)C2)CC1 (stereo not drawn) | 17% | / | 4% | 1% | -11%
O=C(Nc1ccccc1)c1ccc(C(=O)Nc2ccccc2)nc1 | 20% | ? | -14% | 19µM* | 3%
CCOc1ccc(NC(=O)CN2CCN(CC(=O)Nc3ccc(C(=O)OC)cc3)CC2)cc1 | 28% | 7.1µM* | 7% | -6% | 1%
COc1cccc(NC(=O)CSc2nnc(Cc3cccs3)n2-c2ccc(C)cc2)c1 | -27% | 3µM* | -10% | -7% | 13%
C=CCn1cc(/C=N\NC(=O)c2cc3c(ccc4ccccc43)o2)c2ccccc21 | 5.6µM* | ? | -22% | -1% | 2%
O=C(CCS(=O)(=O)c1ccccc1)NC1CCCCC1 | -22% | / | -7% | -1% | 0%
CCC(CC(C)(C)O)C(=O)NNC(=S)Nc1ccccc1 (stereo not drawn) | -33% | 25µM* | -16% | -4% | 7%
CCOc1ccc(C(=S)NC2CCCCC2)cc1OCC | / | / | / | 6µM* | 14µM*
CN(C)Cc1c(-c2ccc(Cl)cc2)nc2ccc(Cl)cn12 | ? | ? | -10% | -13% | 18%
Cc1c(C(=O)N2CCN(c3ccccn3)CC2)oc2ccccc12 | 5%[0.365 µM] | 14µM* | / | 0% | 12%
Cc1cn([C@H]2C[C@H](O)[C@@H](CNC(=O)[C@@H]3CCCN3Cc3ccccc3)O2)c(=O)[nH]c1=O | / | / | / | 2% | /
COC(=O)c1c(NC2=NS(=O)(=O)c3ccccc32)sc2c1CCC(C(C)(C)C)C2 (stereo not drawn) | / | / | / | -12% | /
COc1cc(CNC[C@H]2O[C@@H](n3ccc(N)nc3=O)[C@H](O)[C@@H]2O)ccc1OCc1ccc(C)cc1 | / | / | / | -9% | /
O=C(Nc1cccc(S(=O)(=O)N2CCCC2)c1)c1ccc2c(=O)n3c(nc2c1)CCCCC3 | 32% | 3.5µM* | -25% | -6% | 16%
